Inconclusive results are not listed. A number with no mark means an inactive call. Activity calls are given as the source filed them. The call rests on the fitted dose curve; in most records, active means well fitted activation curve with a large enough effect; inconclusive means small, poorly fitted or top-dose-only effect; inactive means no such curve, though single readings can be large or run the other way.
molecular target: Rap guanine nucleotide exchange factor 4 (Homo sapiens) (UniProt Q8WZA2); assay: Confirmatory qHTS for agonist of cAMP-regulated guanine nucleotide exchange factor 4 (EPAC2) (AID 1645884); conditions: EPAC2 GEF activity, Rap1B-BODIPY-GDP fluorescence; series mostly up to 154 µM; activation: at the top concentration;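 further: nucleotide exchange releases bodipy-GDP from Rap1 and this lowers its fluorescence; nearly all actives have a fitted effect of over 65% in size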
Sequence (Q8WZA2 whole entry, looked up): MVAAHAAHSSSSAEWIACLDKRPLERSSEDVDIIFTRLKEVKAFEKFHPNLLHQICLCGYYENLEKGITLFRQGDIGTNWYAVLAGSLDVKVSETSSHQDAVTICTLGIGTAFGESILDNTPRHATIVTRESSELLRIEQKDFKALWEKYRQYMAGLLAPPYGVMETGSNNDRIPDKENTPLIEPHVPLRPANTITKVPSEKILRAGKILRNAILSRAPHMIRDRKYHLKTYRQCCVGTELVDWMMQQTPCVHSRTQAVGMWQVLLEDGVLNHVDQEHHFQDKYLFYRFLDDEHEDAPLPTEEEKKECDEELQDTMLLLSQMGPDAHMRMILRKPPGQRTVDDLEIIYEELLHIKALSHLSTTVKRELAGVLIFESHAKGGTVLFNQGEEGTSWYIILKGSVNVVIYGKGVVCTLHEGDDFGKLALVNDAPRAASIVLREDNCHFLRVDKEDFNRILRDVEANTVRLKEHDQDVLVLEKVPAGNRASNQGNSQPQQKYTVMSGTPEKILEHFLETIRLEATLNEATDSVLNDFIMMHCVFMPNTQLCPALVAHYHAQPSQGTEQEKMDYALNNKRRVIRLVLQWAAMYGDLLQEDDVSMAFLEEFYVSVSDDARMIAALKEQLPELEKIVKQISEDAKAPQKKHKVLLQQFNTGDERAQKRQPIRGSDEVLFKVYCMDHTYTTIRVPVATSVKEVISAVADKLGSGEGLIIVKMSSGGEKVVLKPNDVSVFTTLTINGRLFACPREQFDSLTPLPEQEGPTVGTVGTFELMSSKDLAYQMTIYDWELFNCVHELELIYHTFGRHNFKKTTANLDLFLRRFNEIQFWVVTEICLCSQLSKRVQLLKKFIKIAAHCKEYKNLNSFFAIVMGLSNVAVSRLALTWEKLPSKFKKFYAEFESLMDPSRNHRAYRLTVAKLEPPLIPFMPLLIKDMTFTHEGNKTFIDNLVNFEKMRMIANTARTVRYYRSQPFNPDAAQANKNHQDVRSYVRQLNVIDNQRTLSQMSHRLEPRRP
On the % scale 0 is the no-effect control and ±100 the full control effect; potency means the concentration at half of the fitted maximal effect.

SMILES	activation	Potency
Cc1nc2ccccc2c(=O)n1N(c1ccccc1)c1ccccc1	-5.22% [at 17.1 µM, percent relative to cAMP agonist control]	–
COc1ccc(C(=O)N/N=C/c2ccc3cccc(OCc4ccccc4)c3n2)cc1	-0.879%	–
O=C(O)CSc1cc(NS(=O)(=O)c2ccc(Cl)cc2)c2ccccc2c1O	7.16%	–
CSc1nc(C)cc(C)c1S(=O)(=O)c1ccccc1C	8.78% [at 17.1 µM, percent relative to cAMP agonist control]	–
O=C(Nc1sc2c(c1C(=O)O)CCC2)c1ccccc1F	0.131%	–
COc1cc(/C=C2\C(=O)N(c3cccc(C(=O)O)c3)N=C2C)ccc1OCc1ccccc1	-10.4%	–
Cc1ccc(CNc2cc(C)nc3nc(-c4cccc(C)c4)nn23)cc1	-1.59% [at 83.8 µM, percent relative to cAMP agonist control]	–
COc1cc(OC)c2c(-c3ccccc3)cc(=O)oc2c1C(CC(=O)N1CCOCC1)c1ccc2c(c1)OCO2 (stereo not given)	1.13% [at 17.1 µM, percent relative to cAMP agonist control]	–
CC(=O)C1C(=O)C=C(c2cccs2)CC1c1ccccc1 (stereo not given)	-4.19% [at 17.1 µM, percent relative to cAMP agonist control]	–
CC(=O)NC(c1ccccc1)c1nc(-c2cccs2)cs1 (stereo not given)	7.03%	–
O=[N+]([O-])c1ccccc1O[C@@H]1O[C@H](CO)[C@H](O)[C@H](O)[C@H]1O	-3.49%	–
Cc1nn(-c2ccccc2)c(Cl)c1/C=N/Nc1ccc(S(=O)(=O)Nc2ccccc2C(=O)O)cc1[N+](=O)[O-]	-15.6%	–
CC(C)=CCc1c(O)cc2oc3c(CC=C(C)C)c(O)c(O)c(CC=C(C)C)c3c(=O)c2c1O	-42.4%	–
CCCCCCc1cc2cc(-c3nnc(-c4ccc(C)cc4)o3)c(=O)oc2cc1O	20.4% [at 83.8 µM, percent relative to cAMP agonist control]	–
CCOC(=O)C1Nc2c(F)cc(C)cc2C2c3ccccc3CC12 (stereo not given)	16.3%	–
O=C1CC2(CCCCC2)Oc2ccc(F)cc21	9.13%	–
O=C(Cc1ccccc1Cl)Nc1ccc(S(=O)(=O)N2CCOCC2)cc1	8.27%	–
Cc1ccc(CC#N)c(-c2c(CC#N)ccc(C)c2C)c1C	0%	–
COC(C(=O)Nc1ccc(Br)cc1F)c1ccccc1 (stereo not given)	1.22%	–
O=C(Cc1c(Cl)cccc1Cl)Nc1ccc(S(=O)(=O)Nc2ncccn2)cc1	-4.4%	–

SMILES	activation	Potency
O=C1ON=C(c2ccccc2)/C1=C/c1ccc(-c2ccccc2[N+](=O)[O-])o1	-11.7%	–
CC(=O)N1CCc2c(sc(NC(=O)CS(=O)(=O)c3ccc(F)cc3)c2C(N)=O)C1	6.09%	–
CCN(CC1COc2ccccc2O1)C(=O)CN1C(=O)NC(C)(c2ccc(C)cc2)C1=O (stereo not given)	-9.24%	–
O=C(Cn1cnc2c(nnn2Cc2ccccc2)c1=O)N1CCN(c2ccccc2)CC1	10.4%	–
CCCCn1nnnc1C(c1ccccc1)N1CCN(c2ccc(F)cc2)CC1 (stereo not given)	-2.19%	–
COC(=O)C1=CN(Cc2cccs2)C=C(C(=O)OC)C1c1cccc(O)c1	9.24%	–
O=C(Nc1cccc(Cl)c1N1CCOCC1)c1cccs1	5.45%	–
Cc1nc2sc(C(c3cccs3)N3CCN(C(=O)c4ccco4)CC3)c(O)n2n1 (stereo not given)	3.52%	–
COC(=O)/C(=C/Nc1ccc(O)cc1)[N+](=O)[O-]	-5.76%	–
COc1ccc(C2=CC(=O)OC3(CCCCC3)O2)cc1	5.5% [at 17.1 µM, percent relative to cAMP agonist control]	–
O=C(CSc1nc2nn(-c3ccccc3)c(=O)c-2c2n1CCCCC2)c1ccc(O)c(O)c1	-16.8%	–
O=C(O)c1ccc(/C=N/Nc2cccc(C(F)(F)F)c2)cc1	-6.76%	–
COc1ccc(NC(=O)c2cc(-c3ccco3)nc3ccccc23)cc1S(=O)(=O)N1CCOCC1	-4.79%	–
COc1cc(/C=C2\C(=N)N3N=C(S(C)(=O)=O)SC3=NC2=O)ccc1OS(=O)(=O)c1ccc(C)cc1	3.42%	–
CCn1c(O)c(/C=N/NC(=O)c2ccncc2)c(=O)n(CC)c1=S	–	25.1 µM (active)
O=C(Nc1ccc2nc3n(c(=O)c2c1)CCCCC3)c1c(F)ccc([N+](=O)[O-])c1F	-4.51%	–
O=C(COc1ccccc1Cl)Nc1ccc(C(=O)c2ccc(C(=O)O)cc2)cc1	-6.52%	–
COc1ccc(/C=C2\N=C(SC)N(c3ccccc3OC)C2=O)cc1	7.24% [at 17.1 µM, percent relative to cAMP agonist control]	–
Nc1[nH]n2c(=O)cc(-c3ccccc3)nc2c1N=Nc1ccc(S(N)(=O)=O)cc1	0%	–
CC1=CC(C)(C)N(C(=O)c2ccc(F)cc2)c2cc3c(cc21)OCO3	3.2%	–

From PubChem BioAssay (NCATS)
